These results are taken from PubChem BioAssay (NCI).

Where “and” joins values, the source holds several entries; their conditions need not be identical. Identical values can stand only once. The panel holds about 83,000 compounds, 20% with a hit somewhere; the sample as a whole holds those more often.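 Cell lines were cultured in 96-well plates, exposed to a single compound concentration, and assessed for percent growth 48 hours later.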 Calls of active or inactive are those of the source. Rule for the calls: active = growth percent below 10; inactive = the rest.

This experiment deals with MDA-MB-468 breast. Kind of experiment: NCI-60 one-dose screen, 48 h (100 = growth as untreated, 0 = no growth, -100 = all killed). The note with it: 10 µM unless noted.
`O=C(NNc1ccccc1)c1ccccc1`: the growth is 87.1% (inactive) and 103% (inactive).

Turning to `CN1CCN(Cc2ccc(NC(=O)c3cncc(C#Cc4cnc5[nH]ncc5c4)c3)cc2C(F)(F)F)CC1`, the growth is 40% (inactive).

Consider `S=C(c1ccccc1)N1CCN(c2cccc(Cl)c2)CC1`, for which the growth is 105% (inactive).

Regarding `Cc1cc(Nc2nc(-c3ccc(F)cc3)nc3ccccc23)n[nH]1`, the growth was 58.2% (inactive).

For `CCOC(=O)c1sc(N)nc1-c1ccccc1`, the growth was 97.4% (inactive).

Turning to `O=C1C=C(O)C(=O)C=C1O`, the growth is 115% (inactive).

Turning to `COc1ccc(C(=S)N2CCN(c3ccc(Cl)cc3)CC2)cc1`, the growth was 102% (inactive).

`Cc1ccc(C=C2C(Cl)=C(Cl)C(Cl)=C2Cl)cc1`: the growth is -59.4% (active).

Take `NC(=O)c1ccc(Br)o1`: the growth was 103% (inactive).

Turning to `c1ccc(Nc2ccccn2)cc1`, the growth is 111% (inactive).

On to `Cc1[nH]c(C(=O)Nc2ccc(C(N)=O)cc2NC(C)C)c(Cl)c1Cl`, for which the growth was 83.7% (inactive).

On to `S=C1CCCCCN1`, for which the growth is 108% (inactive).

With `Nc1ccccc1NC(=O)CCCCCCC(=O)Nc1ccc2c(c1)/C(=C/c1ccc[nH]1)C(=O)N2`, the growth is 32.9% (inactive).

In the case of `CCCCCCCC/C=C\CCCCCCCCOc1ccc(CC(=O)NCC[N+]2(C)CCOCC2)cc1`, the growth is 43.9% (inactive).

Take `CC(=O)OCC(=O)O[C@@H]1C[C@]2(C(C)C)O[C@@]1(C)[C@@H]1CC[C@@H](C)[C@H]1[C@@H]2OC(=O)/C=C/c1ccccc1`: the growth was 83.7% (inactive).

In the case of `COc1ccc(-c2cc(/C=C/C(=O)c3ccc(N)cc3)[nH]n2)cc1`, the growth was 4.1% (active).
